Among all 410,000 compounds or so, about 5,100 (1.2%) were called active. Not shown: some 8% with an inconclusive outcome. The call rests on the fitted dose curve; tested in HEK293T cells. What follows is part of a selection rich in actives, with near analogues and random picks from the rest.
Test: High Throughput Screening for Foot and Mouth Disease Virus Antivirals; further: read-out not given here; nearly all actives have a fitted effect of over 45% in size
Conditions: FMDV antiviral cell-based qHTS; series mostly up to 57.9 µM; activity change, negative = inhibition: at the top concentration
On the % scale 0 is the no-effect control and ±100 the full control effect; potency means the concentration at half of the fitted maximal effect.

SMILES | activity change, negative = inhibition | Potency
Cc1cccc(-n2ncc(C(=O)N3CCc4ccccc4C3)c2C2CCN(C(=O)OC(C)(C)C)CC2)c1 | – | 2 µM (active)
COc1ccc(NC(=O)CCN2CCN(CCO)CC2)cc1 | 11.4% (inactive) | –
O=C(COc1ccccc1Cl)Nc1ccc2nc(SCC(=O)N3CCCC3)sc2c1 | – | 31.6 µM (active)
CCCCOc1ccc(C(=O)Nc2cccc(-c3nc4ccccc4o3)c2C)cc1 | -21.3% (inactive) | –
O=C(O)c1ccc2c(c1)C(=O)N(c1ccc(/C=C/C(=O)c3ccccc3)cc1)C2=O | – | 14.1 µM (active)
Cc1ccc(C(NC(=O)C2CCN(CCOc3ccc(Cl)cc3Cl)CC2)c2ccccn2)cc1 (centres undefined) | -14.3% (inactive) | –
Cc1csc(-c2coc3cc(O[C@@H]4O[C@H](CO)[C@@H](O)[C@@H](O)[C@H]4O)ccc3c2=O)n1 | 16% (inactive) | –
COc1ccc(-c2nc3cnc(OC)nc3n(Cc3ccc(F)cc3)c2=O)cc1 | 3.53% (inactive) | –
O=C(NCCCc1ccccc1)c1ccc2c(c1)sc1nc(-c3ccc(F)cc3)cn12 | -2% (inactive) | –
COc1ccc(C(CCN(Cc2ccc(OC)c(OC)c2)C(=O)CCl)c2ccccc2)cc1 (centres undefined) | – | 31.6 µM (active)
CCCN(C/C=C\I)[C@@H]1CCc2cccc(O)c2C1 | -10.2% (inactive) | –
CCOC(=O)C1CCCN(C(=O)c2ccc3c(c2)sc2nc(-c4ccc(CC)cc4)cn23)C1 (centres undefined) | – | 14.1 µM (active)
Cc1nc2cnc(Oc3cccc(Cl)c3)nc2n(C2CC2)c1=O | -18.7% (inactive) | –
Cc1c(S(=O)(=O)O)oc2c1C(=O)C(=O)c1c-2ccc2c1CCCC2(C)C | -6.27% (inactive) | –
O=C(Nc1ccc(S(=O)(=O)N2CCOCC2)cc1)c1ccc2ncsc2c1 | -22.9% (inactive) | –
Cc1c(NC(=O)C(C)(C)C)cccc1-c1nc2ccccc2s1 | -7.55% (inactive) | –
CCNS(=O)(=O)c1ccc(CCC(=O)N2CCN(c3cc(Cl)ccc3C)CC2)cc1 | – | 15.8 µM (active)
COCCNc1ncnc2ccc(-c3cccnc3)cc12 | -22.4% (inactive) | –
CCc1ccc(-c2nn(-c3ccccc3C)cc2C(=O)N2CCN(C3CCS(=O)(=O)C3)CC2)cc1 (centres undefined) | -4.39% (inactive) | –
CC(=O)Nc1ccc(S(=O)(=O)N2CCN(CCCOc3cc(C)ccc3C)CC2)cc1 | – | 31.6 µM (active)
CC(=O)c1c(C)[nH]c(C(=O)COC(=O)c2cccc(S(=O)(=O)N(C)c3ccccc3)c2)c1C | – | 11.2 µM (active)
CC(=O)N1CCC(C(=O)Nc2nc(-c3ccccc3)ns2)CC1 | – | 2.82 µM (active)

SMILES | activity change, negative = inhibition | Potency
O=C(CCN1Cc2ccccc2OC(c2ccccc2)C1)N[C@@H]1CS(=O)(=O)C[C@H]1O (some centres undefined) | 4.7% (inactive) | –
Cc1cc(C(=O)NCC2Cc3cccc(-c4cncnc4)c3O2)c(C)o1 (centres undefined) | -7.51% (inactive) | –
CC(=O)c1c(C)[nH]c(C(=O)Nc2cc(S(=O)(=O)N(C)C)ccc2C)c1C | -11.7% (inactive) | –
COCC(=O)Nc1cc(C(=O)N2CCCC(c3ccccc3)CC2)c2c(c1)nc(-c1ccncc1)n2C (centres undefined) | -6.81% (inactive) | –
O=C(Cc1ccccc1)Nc1sc2c(c1C(=O)Nc1ccc(Br)cc1)CCC2 | -16.6% (inactive) | –
COc1ccccc1Cc1nc2ccccc2nc1SCC(=O)N1CCCc2ccccc21 | -15.7% (inactive) | –
CNS(=O)(=O)c1cccc(C(=O)OCC(=O)N2c3ccccc3NC(=O)C2(C)C)c1 | -4.37% (inactive) | –
Cc1ccc(CS(=O)(=O)CCC(=O)NC2CC2)cc1 | -10.8% (inactive) | –
C/C=C1\C2C=C(C)CC1(N)c1ccc(=O)[nH]c1C2 (centres undefined) | 6.47% [at 97.4 µM] (inactive) | –
O=C(COC(=O)CNC(=O)C1CCCCC1)NCc1ccccc1 | 2.61% (inactive) | –
COc1ccc(Oc2ncc3nc(C)c(=O)n(-c4ccccc4)c3n2)cc1 | -15.8% (inactive) | –
Cc1cccc2c3c(ccc12)C1=C(C(=O)C3=O)C(C)CO1 (centres undefined) | -20.6% (inactive) | –
c1cncc(-c2nc(N3CCNCC3)c3ccccc3n2)c1 | -4.3% (inactive) | –
COc1ccc(Cl)cc1-n1c(CCC(=O)O)ccc1-c1ccc(C)cc1 | -13.1% (inactive) | –
COc1cc(-c2cccnc2)cc2c1OCCN(C(=O)Cc1csc(C)n1)C2 | 0.56% (inactive) | –
CCS(=O)(=O)Nc1cc(C(=O)N2C[C@@H](C)O[C@@H](C)C2)c2c(c1)nc(-c1ccccc1)n2C | -0.997% (inactive) | –
CCN(CC)c1ccc(NC(=O)CN2CCN(c3ccccn3)CC2)cc1 | -7.32% (inactive) | –
CC(=CCOc1ccc2ccc(=O)oc2c1)C1=CC(=O)C(C)(C)O1 | – | 28.2 µM (active)
CN1CCN2c3ccccc3Cc3ccccc3[C@@H]2C1 | -8.38% (inactive) | –
CCN1/C(=C\c2ccc3ccccc3[n+]2CC)Sc2cc(C)ccc21 | – | 35.5 µM (active)
Cc1ccc(NC(=O)CSc2nc3c([nH]c4ccccc43)c(=O)n2-c2ccccc2)c(C)c1 | -23.2% (inactive) | –
CCOC(=O)N1CCN(Cc2ccc3c(c2)CN(C(=O)c2cccc(-n4cccn4)c2)CCO3)CC1 | -23.1% (inactive) | –

SMILES | activity change, negative = inhibition | Potency
Cc1noc(C)c1-c1cc(NCc2cccnc2)ncn1 | 5.27% (inactive) | –
CCN(C(=O)c1sc2cc(OC)ccc2c1Cl)c1ccccc1 | -22.9% (inactive) | –
CCOc1cc(C(=O)Nc2nnc3n2CCS3)cc(OCC)c1OCC | 4.52% (inactive) | –
OC[C@@H]1CN(C2CCCC2)C[C@H](n2cnc3c(NC4CCC4)ncnc32)O1 | -7.88% (inactive) | –
CCN(Cc1ccncc1)C(=O)[C@@H](CO)c1ccccc1 | -3.49% (inactive) | –
Cc1cccc(NC(=O)N2CCC(CN3CCc4ccccc4C3)CC2)c1C | -1.24% (inactive) | –
Cc1ccc(SCC(=O)Nc2ccc3oc(-c4ccccc4F)nc3c2)cc1 | -0.835% (inactive) | –
CCN(CC)CCOC(=O)c1cc2cc(COC)ccc2o1 | -7.56% (inactive) | –
COc1ccccc1C(=O)Nc1c(C(=O)Nc2ccc(C)cc2)oc2ccccc12 | -7.71% (inactive) | –
CC(OC(=O)CN1C(=O)C2CCCCC2C1=O)C(=O)Nc1ncc(Cl)cc1Cl (centres undefined) | -9.05% (inactive) | –
COc1ccc(CNc2ncnc3ccc(-c4cccnc4)cc23)c(OC)c1 | -28.8% (inactive) | –
Cc1ccnc(NS(=O)(=O)c2ccc(NC(=O)c3ccc(S(=O)(=O)N4CCOCC4)cc3)cc2)n1 | -8.56% (inactive) | –
CC(C)Nc1ncnc2c1ncn2[C@H]1CN(Cc2ccncc2)C[C@@H](CO)O1 | -18.6% (inactive) | –
Cc1nc2cnc(N3CCN(C)CC3)nc2n(C[C@H]2CCCO2)c1=O | -18.4% (inactive) | –
Cc1cccc(OCCSc2nc3ccc(NC(=O)COc4ccccc4C)cc3s2)c1 | 0% (inactive) | –
COc1ccc(C2=Nc3cc(C)ccc3OC2)cc1 | – | 14.1 µM (active)
O=C(NC(c1ccc(-c2ccccc2)cc1)c1cnccn1)C1CCN(CCOc2ccc(Cl)cc2Cl)CC1 (centres undefined) | – | 35.5 µM (active)
COc1ccccc1C(=O)Nc1c(C(=O)N(C)Cc2ccccc2)sc2nc(C)c(Cl)c(C)c12 | -23% (inactive) | –
Cc1ccc(N2CCN(C(=O)c3cccs3)CC2)c(C)c1 | -20.8% (inactive) | –
Cc1nn(CC(=O)NCC2CCCO2)c(=O)c2cc3ccccc3n12 (centres undefined) | 2.47% (inactive) | –
